We go through 102 molecules from ChEMBL document CHEMBL3988442, “University of Dundee, Small-Polar-MMV Screening Library” (2021).

In all, about 48,000 compounds went through this assay and about 13,000 (27%) showed an effect of 50% or more. The list shows a part of the results.

The subject of this test is Wolbachia pipientis. Briefly: Anti-Wolbachia Cell-Based Screen. In kind it is functional. Set-up: scale not given: in the data most compounds retested in dose-response had high values. The note with it: 5 µM.
For the molecule `COc1ccc2c(ccn2CC(=O)Nc2n[nH]c(CC(C)C)n2)c1`, the “Percent Effect” value is listed as 220.2%. The same measure for `CNC(=O)CN1CC[C@H]2CN(C(=O)c3cccn3C)C[C@H]2C1.O=C(O)C(F)(F)F`: 94.61%; for `Cc1cc(=O)n2ncnc2n1CC(O)c1ccccc1` (configuration not stated): -22.33%. `CCn1nc(C(C)C)cc1C(=O)NCc1nc2ccc(OC)cc2[nH]1`: the “Percent Effect” value was 5.154%. For the molecule `CCOC(C(=O)N1CCn2c(CC)nnc2C1)c1ccccc1` (configuration not stated), the “Percent Effect” value worked out at 26.72%.

As for `Fc1cccnc1N1CCC(NCc2cccc3cn[nH]c23)C1` (configuration not stated), the “Percent Effect” value was 4.996%. Turning to `O=C(CCN1C(=O)CCC1=O)Nc1cnn(-c2ccccc2Cl)c1`, the “Percent Effect” value came to -6.016%. The same measure for `CNC(=O)C1Cn2ccnc2C2(CCN(CCF)CC2)O1` (configuration not stated): 3.54%; for `Cc1ccc(CCNC(=O)c2cccnc2)o1`: -1.027%; for `O=C(NCc1ccc(C(=O)N2CCCC2)cc1)c1cn2c(n1)CNCC2`: -4.939%. The same measure for `CC(C)C(=O)N1CC[C@@H]2[C@H](CC1)N(Cc1cccnc1)CCS2(=O)=O.O=C(O)C(F)(F)F.O=C(O)C(F)(F)F`: 86.93%; for `Cn1ncc2c1C(COCC1CC1)CN(C(=O)c1ccoc1)C2` (configuration not stated): 107.9%; for `Cc1cnccc1CN(C)Cc1c[nH]nc1-c1ccc(F)cc1F`: -6.627%. The same measure for `Cc1ccc(-c2noc([C@@H]3C[C@H](NC(=O)CC(C)(C)C)CN3C)n2)cc1`: -9.06%; for `O=C(O)C(F)(F)F.O=C(O)C(F)(F)F.O=C1CCC2(CCCN(Cc3nccs3)C2)N1CC1CC1` (configuration not stated): -83.2%. Turning to `CCn1nc(C)c(C(C)NC(=O)c2cccc(NCC(=O)O)c2)c1C` (configuration not stated), the “Percent Effect” value amounted to -10.01%. The same measure for `COc1ccnc(N2CCCN(Cc3ncc(C(C)C)o3)CC2)n1`: -1.774%; for `Cc1ccc(C(=O)N2CCCN(C)c3ccc(F)cc32)o1`: 112.2%; for `Cc1ccccc1C(C(=O)N(C)CCc1cn[nH]c1)N(C)C` (configuration not stated): 13.24%.

Consider `c1cc(C2CN(C3CCCC3)C2)n[nH]1`, for which the “Percent Effect” value is 154.3%.

For `F[C@@H]1CN(C2CCC2)C[C@@H]1OCc1nc2ncccc2[nH]1`, the “Percent Effect” value is recorded as 0.839%. The same measure for `O=C(C1CCOC1)N1CCN(CC2CC2)c2ccccc21` (configuration not stated): 109.4%. For `COc1ccc(Br)cc1SCCCS(C)(=O)=O`, the “Percent Effect” value is 100.1%. Consider `Cc1nc[nH]c1CN1CCOC(c2ccc(Cl)c(Cl)c2)C1` (configuration not stated), for which the “Percent Effect” value is on record as 1.288%. The same measure for `Cc1nn(C)c2c(NCc3ccccc3F)nc(C3CC3)nc12`: -10.39%. For the molecule `CNC(=O)C1Cn2ccnc2C2(CCN(C(=O)c3ccoc3C)CC2)O1.O=C(O)C(F)(F)F` (configuration not stated), the “Percent Effect” value is on record as 5.988%. The same measure for `Cn1cc(CNc2cnn(CC3CCCO3)c2)c(-c2ccncc2)n1` (configuration not stated): 4.968%; for `CC(NC(=O)NCCn1ccnc1)c1ccc2c(c1)NC(=O)CO2` (configuration not stated): -0.9133%; for `Cc1noc(C)c1CN(C)C(=O)NCCOc1ccc(F)cc1F`: -11.52%. Take `Cc1ncc(CC(=O)N2CCCCC2CCN2CCCC2)c(=O)[nH]1` (configuration not stated): the “Percent Effect” value is reported as -18.36%. The same measure for `CC1CCN(C(=O)[C@@H]2C[C@@H]3CCN(Cc4nccs4)C[C@H]3O2)CC1.O=C(O)C(F)(F)F`: 95.79%; for `CC(C)OCCCNC(=O)CS(=O)(=O)Cc1ccc(Cl)cc1`: 111.2%; for `CN(Cc1ccsc1)C(=O)Nc1ccc(=O)n(C)c1`: -4.532%. The same measure for `COc1ccccc1CNCCc1cccc(C(N)=O)c1`: -10.3%; for `O=C(C1CN(CC2CCOCC2)CC12CCOCC2)N1CCCC1.O=C(O)C(F)(F)F` (configuration not stated): 0.226%; for `CN(C)c1ncnc2c1CCN(S(=O)(=O)c1cccc(Cl)c1Cl)C2`: -2.011%. The same measure for `Cc1cc(S(=O)(=O)N2CCc3ccc(F)cc32)cc(C(=O)O)c1C`: -1.898%. On to `Cn1ncc2c1CCCC2NCc1ccc(OCc2cccnc2)cc1` (configuration not stated), for which the “Percent Effect” value came to 102.9%. As to `Cc1[nH]nc2ncc(C(=O)N3CCN(CC(C)(C)O)CC3)cc12`, the “Percent Effect” value is -29.67%. The same measure for `CC(CCc1ccc(O)cc1)NC1CCN(C(=O)C(C)C)CC1` (configuration not stated): 2.314%; for `Cc1nc2sccn2c1CN(CCCN(C)C)Cc1ccco1.O=C(O)CC(O)(CC(=O)O)C(=O)O`: 131.3%; for `Cc1nnc([C@@]23CCO[C@@H]2CCN(S(=O)(=O)c2ccccc2)C3)o1`: 90.56%.

For the molecule `COc1cccc(S(=O)(=O)NC2CNC(=O)C2)c1` (configuration not stated), the “Percent Effect” value was 1.379%. The same measure for `CSCc1cccc(S(=O)(=O)NCc2cnn(C)c2C)c1`: -8.017%; for `Cc1nc(CN2CCCC(NCc3c(C)nc4sccn34)C2)no1` (configuration not stated): -4.535%.

Turning to `COCC(=O)NCCn1nc(-c2cc(C)oc2C)ccc1=O`, the “Percent Effect” value was 96.68%. The same measure for `NC(=O)C1CCN(C(=O)c2ccc(Cn3cc(Br)cn3)cc2)CC1`: -10.39%. The same measure for `CCc1nnc2n1CCN(C(=O)c1ccc(C(F)(F)F)nc1C)C2`: 5.32%; for `CCCc1nnc(N2CCN(c3ccccc3OCC)CC2)o1`: 99.15%; for `CC(=O)CSc1nc2c(cnn2CCO)c(=O)[nH]1`: 136.9%. Regarding `Cc1ccc(-c2nc(CCNC(=O)CCN3CCOC3=O)co2)cc1`, the “Percent Effect” value was found to be 4.701%. For `O=C(O)C(F)(F)F.O=C(O)C(F)(F)F.O=C(O)c1cc2c(nc1N1CCCC1)CCN(C1CCOCC1)CC2`, the “Percent Effect” value was -7.138%.

For the molecule `CS(=O)(=O)NCC1CCCCN1C(=O)c1cccc(C(F)(F)F)c1` (configuration not stated), the “Percent Effect” value came to 93.67%. Consider `CN1CCCN(S(=O)(=O)c2cnn(C)c2)c2cc(Cl)ccc21`, for which the “Percent Effect” value is -13.02%.

Consider `CC(=O)N1CCCN(c2nccc(-c3c(C)nn(C)c3C)n2)CC1`, for which the “Percent Effect” value is given as 41.92%. As for `Cc1cnn(C2CN(Cc3nc(-c4ccco4)no3)C2)c1`, the “Percent Effect” value is reported as -0.024%. For the molecule `Cl.c1nc(N2CCOCC2)ncc1-c1cncn1CCCN1CCCCC1`, the “Percent Effect” value was determined as 140.4%.

Regarding `CC(C)NC(=O)NCC(Cc1ccc(F)cc1)C(N)=O` (configuration not stated), the “Percent Effect” value was 96.65%. Turning to `CC(C)c1nc(C(=O)N2CCc3ccccc3C2C(=O)O)cs1` (configuration not stated), the “Percent Effect” value is listed as -0.5058%. The same measure for `Cc1ccc2[nH]c(CN(C)c3cc(CCN)nc(C)n3)nc2c1`: 1.379%; for `COc1ccc(Oc2cncc(C3CCCN3C(C)=O)n2)cc1` (configuration not stated): -16.34%.

For `CNC(=O)Cn1nc(C(C)C)c2cnn(C(C)(C)C)c2c1=O`, the “Percent Effect” value was -6.377%. For `COc1ccc(NC(=O)CN2CCCCC2C2OCCO2)cc1` (configuration not stated), the “Percent Effect” value is given as 17.05%. In the case of `Cc1cnn(CC2CCCCN2CC(=O)Nc2nncs2)c1` (configuration not stated), the “Percent Effect” value stood at -7.053%. The same measure for `CCc1cnc(NCc2nc(CSC)no2)nc1`: 19.97%. The same measure for `Cc1ccc(N2CCCC3(CCCC(=O)N3)C2)nn1.O=C(O)C(F)(F)F` (configuration not stated): -15.09%; for `O=C(Cc1cccs1)NC1(C(=O)NCC2CC2)CCCC1`: 4.522%. `Cc1ccc(N2CCN(C(=O)COc3nccc(C)n3)CC2)nn1`: the “Percent Effect” value turned out to be -17.48%. On to `Br.Cn1nccc1CN1CCOC(c2cccc(-c3cncnc3)n2)C1` (configuration not stated), for which the “Percent Effect” value is 91.95%. The same measure for `COCc1c(C(=O)N2CCCC(N(C)Cc3ccccc3)C2)noc1C` (configuration not stated): 2.95%. Consider `CN1CCCC1c1cccc(Cc2ccccc2F)n1` (configuration not stated), for which the “Percent Effect” value is -8.343%. The same measure for `COc1cc(CNc2ccccc2Cl)ccc1OCC(=O)O`: 86.61%. As for `CNC(=O)CCc1cc(C2CCCCN2C(C)C)nc(C)n1` (configuration not stated), the “Percent Effect” value was determined as 119%.

As for `CC(C)OCCCNC(=O)CS(=O)(=O)Cc1ccc(Cl)c(Cl)c1`, the “Percent Effect” value amounted to -2.776%. The same measure for `CCOc1ccc(Cl)c(C(=O)N2CCN(C(=O)OC)CC2)n1`: 106.5%.

Consider `CCOc1ccc2ccccc2c1CNCC1CCNCC1.Cl.Cl`, for which the “Percent Effect” value was 8.229%. Regarding `COC(=O)c1oc(CNC(C)(C)c2ccc3c(c2)OCCO3)cc1C`, the “Percent Effect” value is given as -6.562%. The same measure for `CCCS(=O)(=O)N1CCOC2(CCCN(c3ncc(F)cn3)C2)C1` (configuration not stated): -2.367%. The same measure for `Cc1nc(CC(C)C)cc(C(=O)N2C[C@@H](N(C)C)[C@H](C(C)C)C2)n1`: -16.81%; for `CCN(C(=O)CN1CCCC1c1cccs1)c1ccccc1C` (configuration not stated): 5.729%; for `COCc1nc2cc(NCc3sc(C)nc3C)ccc2o1`: 1.098%. On to `CN1CCc2nc3cc(C(=O)NCc4cccs4)ccc3c(=O)n2CC1`, for which the “Percent Effect” value turned out to be 76.54%. As to `O=C(O)[C@@]12CN(c3cnccn3)C[C@@H]1CN(C1CCCC1)C2`, the “Percent Effect” value stood at 11.78%. The same measure for `Cc1cn(CC(=O)NC2CCN(S(C)(=O)=O)CC2)c2ccccc12`: -0.9919%; for `Cn1ncc(N2CCOCC2)c(Cl)c1=O`: 6.365%. Consider `Cn1nc2c(cc1=O)CN(CC(=O)Nc1cc(C(C)(C)C)no1)CC2`, for which the “Percent Effect” value stood at 4.087%. The same measure for `Cc1ccc(N2CCCC(NCc3cscn3)C2)nn1` (configuration not stated): -5.01%. The same measure for `CC1CN(C(=O)c2cnn(-c3ccccn3)c2C(C)C)CC(C)(C)O1` (configuration not stated): 3.589%; for `CCCc1nc(CN2CCN(C(C)c3nc(C4CC4)no3)CC2)no1` (configuration not stated): 124.6%.

With `CCN(C(=O)CN(CC(N)=O)C(C)C)C1=CCCC1`, the “Percent Effect” value is on record as 4.298%. On to `O=C1CCNc2ccc(F)cc2CN1Cc1ccccc1`, for which the “Percent Effect” value is on record as 102.2%. The same measure for `CN1CCCN(Cn2nc(-c3ccccc3F)ccc2=O)CC1`: 154.5%; for `Clc1ccccc1C1(c2ccnc(-c3ncccn3)n2)CCNCC1`: -1.363%. For `COc1ccccc1N1CCC(CNCc2cccc(O)c2)C1` (configuration not stated), the “Percent Effect” value was -3.366%. Take `CCn1cc(CN2CCN(C(=O)N3CCOCC3)CC2)cn1`: the “Percent Effect” value is recorded as 3.548%. For the molecule `CN(C)C(=O)c1ccc2c(c1)N(C)C(CC(=O)NCCOCCO)CO2` (configuration not stated), the “Percent Effect” value is recorded as 24%. The same measure for `Cc1cnc(CNC(=O)C[C@@H]2COC[C@H]3CN(C4CCC4)C[C@@H]23)cn1`: -2.895%. Regarding `COC(=O)C(C)N(Cc1cc(C)on1)C1CC1` (configuration not stated), the “Percent Effect” value is on record as -2.266%. Regarding `CCC(=O)NCc1cc(Br)ccc1OC(F)F`, the “Percent Effect” value was -1.176%. The same measure for `CN(CC(=O)NC(C)(C)C)C(=O)c1cccn1CCc1ccccc1`: 4.312%; for `O=C(CCCn1ccnc1)NC1CCCN(c2ccccc2Cl)C1` (configuration not stated): 86.14%.

As for `COCCN1CCOCC2(CCCN(Cc3ccc(C)o3)C2)C1.O=C(O)C(F)(F)F.O=C(O)C(F)(F)F` (configuration not stated), the “Percent Effect” value turned out to be 4.497%.
